Source: PubChem BioAssay AID434962 (The Scripps Research Institute Molecular Screening Center, 2010)
In all, about 320,000 compounds went through this assay and about 1,300 (0.41%) were called active.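 The calls were made as follows: active = percent inhibition above the average of all tested compounds plus 3 SD, set per screening campaign (cut at about 16% in these data); inactive = the rest.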 Many of the other results were omitted from the sample, so actives are more common in it than they were.

What follows are compounds tested against Insulin-degrading enzyme (Homo sapiens) (UniProt P14735) (assay: human IDE inhibitors in live cells, primary screen, fluorescence polarization, HEK cells, FAbetaB substrate (AID 434962;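 also: IDE supplied by intact live HEK cells; FP after avidin binding of uncleaved biotin substrate so inhibition keeps polarization high; 0% = DMSO wells and 100% = 60 µM reference IDE inhibitor Ii1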)). Details: FAbetaB cleavage, at 5.59 µM, stronger effect = higher value.
Insulin-degrading enzyme (Homo sapiens), sequence (P14735 whole entry, looked up): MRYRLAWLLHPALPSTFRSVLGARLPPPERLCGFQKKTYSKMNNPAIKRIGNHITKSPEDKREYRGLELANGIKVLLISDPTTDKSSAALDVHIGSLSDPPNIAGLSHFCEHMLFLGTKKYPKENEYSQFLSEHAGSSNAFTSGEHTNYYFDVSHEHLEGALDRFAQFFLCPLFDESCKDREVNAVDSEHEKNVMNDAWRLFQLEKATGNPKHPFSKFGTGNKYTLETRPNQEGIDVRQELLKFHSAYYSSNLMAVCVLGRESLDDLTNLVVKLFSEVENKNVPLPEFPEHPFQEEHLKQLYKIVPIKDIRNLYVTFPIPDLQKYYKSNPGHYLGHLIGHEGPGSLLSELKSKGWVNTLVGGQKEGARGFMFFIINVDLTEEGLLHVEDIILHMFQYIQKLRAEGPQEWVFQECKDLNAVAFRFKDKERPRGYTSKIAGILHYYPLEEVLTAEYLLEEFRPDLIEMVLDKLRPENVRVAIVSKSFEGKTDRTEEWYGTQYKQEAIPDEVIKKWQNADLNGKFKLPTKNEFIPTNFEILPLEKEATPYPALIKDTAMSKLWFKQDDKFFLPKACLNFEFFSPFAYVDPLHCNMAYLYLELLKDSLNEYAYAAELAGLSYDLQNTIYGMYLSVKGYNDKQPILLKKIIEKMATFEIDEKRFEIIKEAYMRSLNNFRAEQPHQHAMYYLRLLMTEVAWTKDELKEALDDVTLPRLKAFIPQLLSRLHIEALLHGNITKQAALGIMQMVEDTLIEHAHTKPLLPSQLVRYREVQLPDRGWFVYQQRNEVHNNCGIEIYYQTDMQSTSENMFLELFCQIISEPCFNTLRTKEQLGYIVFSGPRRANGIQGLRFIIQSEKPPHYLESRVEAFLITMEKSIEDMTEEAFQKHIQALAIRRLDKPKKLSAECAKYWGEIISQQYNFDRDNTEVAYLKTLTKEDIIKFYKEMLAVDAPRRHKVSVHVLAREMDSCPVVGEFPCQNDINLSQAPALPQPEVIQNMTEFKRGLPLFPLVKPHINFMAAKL

Row | Compound | inhibition
1 | CCc1ccc(CNC(=O)C2CC(=O)N(CCc3ccc(C)cc3)C2)cc1 (stereo not given) | -4.43% (inactive)
2 | CC1CCCC(NC(=O)COC(=O)[C@@H]2CC(O)CN2S(=O)(=O)c2ccc3c(c2)OCCO3)C1C (stereo not given in full) | 2.16% (inactive)
3 | NS(=O)(=O)c1cccc(NC(=O)CC23CC4CC(CC(Br)(C4)C2)C3)c1 | 2% (inactive)
4 | Cc1c(-c2cccc(Cl)c2)nc2ccccc2c1C(=O)OCC(=O)N(C)C1CCS(=O)(=O)C1 (stereo not given) | 18.3% (active)
5 | O=C(CNC(=O)c1ccco1)NNC(=O)c1ccc(Br)cc1 | 2.95% (inactive)
6 | Cc1ccccc1NC(=O)Cc1nc(COC(=O)c2ccc(C(F)(F)F)cc2)cs1 | 7.39% (inactive)
7 | CCCCc1ccc(NC(=O)NCc2cccnc2)cc1 | 4.26% (inactive)
8 | Cc1c(CN2CC[C@@H](N3CCN(c4ccccn4)CC3)[C@H](O)C2)[nH]c2ccc(F)cc12 | -1.68% (inactive)
9 | CCOC(=O)c1cc(NC(=O)c2ccc(Cl)cc2)c(=O)oc1-c1ccccc1 | 1.63% (inactive)
10 | O=C(COc1ccc(/C=N/NC(=O)c2ccc(O)cc2)cc1)Nc1ccc([N+](=O)[O-])cc1 | 0.35% (inactive)
11 | Cc1csc(=O)n1CCC(=O)OCC(=O)NNC(=O)c1ccc(Br)cc1 | -2.19% (inactive)
12 | CCN1CCCC1CNC(=O)c1cc2cc(OC)c(OC)cc2[nH]1 (stereo not given) | 1.37% (inactive)
13 | CCOC(=O)C(CC)/C(C)=N\NC(=O)c1cccc(C)c1 (stereo not given) | -1% (inactive)
14 | COCc1[nH][nH]c(=O)c1C=Nc1ccc(F)cc1F | 1.29% (inactive)
15 | CCCOC(=O)Cc1c(O)c2ccccc2[nH]c1=O | 1.56% (inactive)
16 | CN1C(=O)/C(=C/C=C2\SCCN2C)OC1=S | 25.2% (active)
17 | Cc1ccc(Br)c(NS(=O)(=O)c2cccc(C(=O)N3CCNC(=O)C3)c2)c1 | -0.69% (inactive)
18 | C=CCOc1ccccc1NC(=O)CN1C(=O)CNC1=O | -0.94% (inactive)

Row | Compound | inhibition
19 | CN(C)/C=C/C(=O)c1cnc2sccn2c1=O | -1.17% (inactive)
20 | COc1ccc(NS(=O)(=O)c2ccc(NC(=S)NC(=O)/C=C/c3ccc(C)cc3)cc2)nn1 | 24.2% (active)
21 | CC(NC(=O)C(C)(C)C)C(c1cccs1)N1CCN(Cc2ccccc2)CC1 (stereo not given) | -2.35% (inactive)
22 | CCCc1nc(SCC(=O)Nc2ccc(S(=O)(=O)N(C)C)cc2)c2ccccc2n1 | 38.4% (active)
23 | CN1CCC(=NNC(=O)c2ccc(N(Cc3ccc(Cl)cc3)S(C)(=O)=O)cc2)CC1 | 8.43% (inactive)
24 | Cc1cccc(N2CCN(C(=O)c3cccc(N4C(=O)C5C6C=CC(C6)C5C4=O)c3)CC2)c1C (stereo not given) | 44.4% (active)
25 | C=CCOc1cccc(C2C(C(=O)c3ccc(C)o3)=C(O)C(=O)N2c2nnc(C)s2)c1 (stereo not given) | 24% (active)
26 | Cc1ccc(C)c(NC(=O)c2cc(-c3cc(C)cc(C)c3O)n[nH]2)c1 | -3.27% (inactive)
27 | COC1=C/C(=C/c2c(N)n3nc(CC(=O)N4CCOCC4)sc3nc2=O)C=CC1=O | 12.1% (inactive)
28 | COc1cccc(-n2c(Cc3cc(=O)[nH]c(=O)[nH]3)nnc2SCC(=O)Nc2ccccc2)c1 | 2.57% (inactive)
29 | CC1CCCCN1S(=O)(=O)CCNC(=O)c1ccccc1 (stereo not given) | 1.88% (inactive)
30 | COc1cc(C(=O)Nc2cc(C(F)(F)F)ccc2-n2cncn2)cc(OC)c1OC | -10.1% (inactive)
31 | Cc1cccc(OCC(O)CN2CCN(CCN3C(=O)c4cccc5cccc(c45)C3=O)CC2)c1C (stereo not given) | -8.18% (inactive)
32 | CC1C=CCC2C(=O)N(c3cccc(C(=O)N4CCCCCC4)c3)C(=O)C12 (stereo not given) | -1.29% (inactive)
33 | CCOc1ccccc1Nc1nnc(SCC(=O)Nc2cc(C)on2)s1 | 3.25% (inactive)
34 | O=C(CN1C(=O)NC2(CCCCC2)C1=O)NCCc1c[nH]c2ccccc12 | 1.64% (inactive)
35 | COc1cc(NS(=O)(=O)c2ccc(NC(=S)NC(=O)c3ccc(Br)cc3)cc2)ncn1 | -2.01% (inactive)
